{"source": "PubChem BioAssay", "key": {"[1]": {"assay": "viability loss in pontine glioma line – cell-based, SU-DIPG-XXV, MIPE5.0, CellTiter-Glo, qHTS, dose response (AID 1347065);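 further: cells exposed to compound for 48 hours before ATP readout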", "settings": "CellTiter-Glo ATP luminescence"}, "[2]": {"assay": "JHH-DIPG-1 glioma cell viability, MIPE5.0 library, CellTiter-Glo luminescence, qHTS (AID 1347067);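 further: cells exposed to compound for 48 hours before readout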", "settings": "JHH-DIPG-1 glioma viability, CellTiter-Glo ATP luminescence"}, "[3]": {"assay": "growth inhibition of DIPG cells – cell-based, MIPE5.0 library, qHTS (AID 1347068; cut-off not given, nearly all actives have IC50 up to about 30 µM;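 on IC50: cells exposed to compound for 48 hours before viability readout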)", "settings": "SU-DIPG-XXV viability"}, "[4]": {"assay": "viability loss with induced miR-34 in A549 – imaging, A549 dox-inducible miR-34, nuclei and caspase counts, primary screen (AID 1347080;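 active means compounds whose cell count with miR-34 switched on is under 0.7 times the count with it off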)", "settings": "A549 miR-34 inducible, Hoechst nuclei count, 48 h"}, "[5]": {"assay": "MELAS cybrid and Rieske KO viability enhancers – cell-based, MELAS cybrids, Rieske KO mouse fibroblasts, CellTiter-Glo, primary screen (AID 1508586;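 active means mean z-score across replicates of 1.96 or higher in either the MELAS or the Rieske mutant cell line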;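 further: z relative to plate mean and SD of compound and empty wells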)", "settings": "low glucose"}, "[6]": {"assay": "growth inhibition of DIPG cells – cell-based, MIPE4.0 library, CellTiter-Glo luminescence, qHTS (AID 1347066; cut-off not given, nearly all actives have AC50 up to about 30 µM;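 further: cells exposed to compound for 48 hours before readout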)", "settings": "SU-DIPG-VI viability, CellTiter-Glo ATP luminescence"}, "[7]": {"assay": "P. berghei load reduction in hepatocytes – cell-based, HepG2, luciferase luminescence, HepG2 viability, primary screen (AID 624349; in the data active means parasite load remaining mostly below about 12%, no sharp cut-off; inactive means mostly above about 10%;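 further: 100% = mean of DMSO negative control wells on the same plate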)", "settings": "P. berghei liver stage in HepG2, luciferase luminescence, concentration not given here; parasite load remaining: stronger effect = lower value; viability: measured here: HepG2 viability without parasites"}, "[8]": {"test_system": "Hepatitis C virus NS3 helicase", "assay": "blockers of NS3h binding to ssDNA – biochemical, fluorescence polarization, LOPAC1280 library, primary screen (AID 687035; in the data active means inhibition above about 37%)", "settings": "Purified HCV NS3 helicase, Cy5-dT15 ssDNA binding fluorescence polarization; stronger effect = higher value; concentration not given here"}, "[9]": {"assay": "compounds altering Cy5-DNA-NS3h complex signal – biochemical, LOPAC1280, artefact control for HCV NS3 helicase inhibitor project (AID 687037; call rule not given here)", "settings": "Cy5-DNA-NS3h complex fluorescence interference counterscreen"}, "[10]": {"assay": "blockers of cellular phospholipid synthesis – cell-based, LOPAC library, screen 4, primary screen (AID 1347384; call rule not given here)", "settings": "animal cells, phospholipid biosynthesis inhibition screen; at 10 µM"}, "[11]": {"assay": "galactose survival enhancers in mitochondrial complex I cybrids – cell-based, galactose medium, ATP luminescence, primary screen (AID 1645843;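 active means z-score of at least 1.8 in each of two replicates, scored against plate mean and spread of sample wells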;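 further: positive z means more ATP and so rescue of galactose-driven cybrid death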)", "settings": "complex I mutant cybrid cells, 72 h, stronger effect = higher value"}, "[12]": {"settings": "stronger effect = lower value, cell number ratio, induced over uninduced"}, "[13]": {"settings": "measured here: relative caspase fold change +Dox/-Dox"}, "[14]": {"settings": "measured here: total cells with miR-34 induction, stronger effect = lower value"}, "[15]": {"settings": "measured here: total cells without miR-34 induction"}}, "note": "Records with an inconclusive call do not appear. The source made the active and inactive calls. Unless noted, cut-off not given; nearly all actives show AC50 up to about 26 µM.", "data": [{"smiles": "CCNCc1nc2c(N)nc3ccccc3c2n1CC(C)(C)O", "values": [{"measurement": "outcome", "setting": "[1]", "value": "inactive"}, {"measurement": "outcome", "setting": "[2]", "value": "inactive"}, {"measurement": "outcome", "setting": "[3]", "value": "inactive"}]}, {"smiles": "Cn1cc(-c2cnn3c(N)c(Br)c(C4CCCNC4)nc23)cn1", "note": "(stereo not drawn)", "values": [{"measurement": "outcome", "setting": "[2]", "value": "inactive"}, {"measurement": "fold change", "setting": "[4]; [12]", "value": "0.949 (inactive)"}, {"measurement": "fold change", "setting": "[4]; [13]", "value": 0.873}, {"measurement": "cell count", "setting": "[4]; [14]", "value": 6160}, {"measurement": "cell count", "setting": "[4]; [15]", "value": 6490}, {"measurement": "z-score", "setting": "[5]; MELAS cybrid survival, CellTiter-Glo 48 h, stronger effect = higher value", "value": "0.0709 (inactive)"}, {"measurement": "z-score", "setting": "[5]; Rieske KO mouse fibroblast survival, CellTiter-Glo 72 h", "value": -0.322}]}, {"smiles": "FC(F)(F)c1ccc(Nc2nc3ccc(Oc4ccnc(-c5ncc(C(F)(F)F)[nH]5)c4)cc3[nH]2)cc1", "values": [{"measurement": "AC50", "setting": "[6]", "value": "20.9 µM (active)"}]}, {"smiles": "Cc1ccc2cc(-c3c(C)ccc(C(=O)c4c(-c5ccccc5)n(C)n(-c5ccccc5)c4=O)c3N)ccc2n1", "values": [{"measurement": "outcome", "setting": "[2]", "value": "inactive"}, {"measurement": "outcome", "setting": "[3]", "value": "inactive"}]}, {"smiles": "CCN1/C(=C/C(C)=O)Sc2ccc(OC)cc21", "values": [{"measurement": "parasite load remaining", "setting": "[7]", "value": "36.4% (inactive)"}, {"measurement": "viability", "setting": "[7]", "value": 92.3, "unit": "%"}, {"measurement": "inhibition", "setting": "[8]", "value": "-4% (inactive)"}, {"measurement": "fluorescence ratio (interference)", "setting": "[9]", "value": "0.9 (inactive)"}, {"measurement": "outcome", "setting": "[2]", "value": "inactive"}, {"measurement": "outcome", "setting": "[3]", "value": "inactive"}, {"measurement": "fold change", "setting": "[4]; [12]", "value": "1.04 (inactive)"}, {"measurement": "fold change", "setting": "[4]; [13]", "value": 1.19}, {"measurement": "cell count", "setting": "[4]; [14]", "value": 7360}, {"measurement": "cell count", "setting": "[4]; [15]", "value": 7040}, {"measurement": "outcome", "setting": "[10]", "value": "inactive"}, {"measurement": "z-score", "setting": "[11]", "value": "0.785 (inactive)"}]}, {"smiles": "CC1Cc2ccccc2N1C(=O)Cc1nc(N2CCOCC2)cc(=O)[nH]1", "note": "(stereo not drawn)", "values": [{"measurement": "outcome", "setting": "[2]", "value": "inactive"}]}, {"smiles": "O=C1S/C(=C\\c2ccc(OCc3cccc(B(O)O)c3)cc2)C(=O)N1Cc1ccc(F)cc1", "values": [{"measurement": "IC50", "setting": "[3]", "value": "23.5 µM (active)"}]}, {"smiles": "C[C@H]1CC2[C@@H]3CCC4=CC(=O)C=C[C@]4(C)[C@@]3(F)[C@@H](O)C[C@]2(C)[C@@]1(O)C(=O)CO", "note": "(stereo partly drawn)", "values": [{"measurement": "outcome", "setting": "[2]", "value": "inactive"}, {"measurement": "outcome", "setting": "[3]", "value": "inactive"}]}, {"smiles": "COCCOc1ccc(N2CCN(CCn3ncc4c3nc(N)n3nc(-c5ccco5)nc43)CC2)cc1", "values": [{"measurement": "outcome", "setting": "[2]", "value": "inactive"}, {"measurement": "outcome", "setting": "[3]", "value": "inactive"}]}, {"smiles": "CC(=O)O/N=C1\\C(=O)N(Cc2cc(Cl)ccc2Cl)c2ccc(Cl)cc21", "values": [{"measurement": "AC50", "setting": "[2]", "value": "23.5 µM (active)"}, {"measurement": "IC50", "setting": "[3]", "value": "8.33 µM (active)"}]}]}
